Records with an inconclusive call do not appear. The source made the active and inactive calls. The calls were made as follows: active = hit-call score of the fitted dose curve at least 0.9, where 1 is the maximum; inconclusive = response in the unintended direction; inactive = score below 0.9.
Key:
[1] = target: Cellular tumor antigen p53 (Homo sapiens) (UniProt P04637); experiment: TOX21_p53_BLA_p5_ratio: Tox21 HCT-116 p53 Agonism Beta-lactamase Assay, Ratio, Phase 5 (AID 2283599)
How it was run: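 HCT-116 p53-bla cells (4000/well) plated 5 h, dosed with compound (217-fold DMSO dilution) for 16 h at 37 C; CCF4-AM substrate 2 h at room temperature. Activity is the 460/530 nm emission ratio (405 nm excitation), fitted in gain-of-signal direction versus DMSO.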

[2] = Tanguay_ZF_120hpf_MORT_legacy: (Legacy) Oregon State University Tanguay Lab 120 Hour Post-fertilization zebrafish Assay for Mortality (AID 2283633);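 as to AC50: fitted as increase in binary mortality versus DMSO negative control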
How it was run: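 Mortality endpoint from a multiplexed whole-embryo zebrafish screen. Dechorionated wild-type embryos received compound at 6 hpf and remained under static exposure at 28C until 120 hpf, with death noted as a present/absent call.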

[3] = Tanguay_ZF_120hpf_YSE_legacy: (Legacy) Oregon State University Tanguay Lab 120 Hour Post-fertilization zebrafish Assay for Yolk Sac Edema (AID 2283634)
How it was run: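 Readout: presence or absence of yolk sac edema at 120 hpf, fitted upward against DMSO controls. Exposure ran statically from 6 hpf in dechorionated embryos kept at 28C.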

[4] = Tanguay_ZF_120hpf_AXIS_legacy: (Legacy) Oregon State University Tanguay Lab 120 Hour Post-fertilization zebrafish Assay for Body Axis Malformation (AID 2283635)
How it was run: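 Static 6–120 hpf chemical exposure of dechorionated wild-type 5D zebrafish, one per well at 28C; morphology endpoint scored binary at 120 hpf relative to DMSO control.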

[5] = Tanguay_ZF_120hpf_EYE_legacy: (Legacy) Oregon State University Tanguay Lab 120 Hour Post-fertilization zebrafish Assay for Eye Malformation (AID 2283636);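 also: binary presence or absence of eye malformation scored by brightfield in 120 hpf larvae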
How it was run: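 Dechorionated Tropical 5D zebrafish embryos, one per well from 6 hpf, static exposure to 120 hpf at 28C, 0.64% DMSO. Eye malformation scored present/absent by brightfield; dead embryos not scored.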

[6] = Tanguay_ZF_120hpf_SNOU_legacy: (Legacy) Oregon State University Tanguay Lab 120 Hour Post-fertilization zebrafish Assay for Snout Malformation (AID 2283637)
How it was run: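 Dechorionated tropical 5D wild-type zebrafish embryos exposed statically from 6 to 120 hpf at 28C, one per well, in 0.64% DMSO. Snout malformation scored as present/absent by brightfield at 120 hpf; dead embryos not scored.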

[7] = Tanguay_ZF_120hpf_JAW_legacy: (Legacy) Oregon State University Tanguay Lab 120 Hour Post-fertilization zebrafish Assay for Jaw Malformation (AID 2283638)
How it was run: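 Static waterborne exposure of dechorionated wild-type (Tropical 5D) zebrafish from 6 to 120 hpf at 28C, 0.64% DMSO vehicle; 5uM trimethyltin chloride served as positive control. Jaw morphology recorded as binary at 120 hpf.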

[8] = Tanguay_ZF_120hpf_OTIC_legacy: (Legacy) Oregon State University Tanguay Lab 120 Hour Post-fertilization zebrafish Assay for Otic Vesicle Malformation (AID 2283639)
How it was run: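 Otic vesicle malformation is read as a yes/no morphology call at 120 hpf. Exposure is static at 28C with 0.64% (vol/vol) DMSO; embryos that die are excluded from non-mortality endpoints.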

Chain of Cellular tumor antigen p53 (Homo sapiens) (P04637 whole entry, looked up): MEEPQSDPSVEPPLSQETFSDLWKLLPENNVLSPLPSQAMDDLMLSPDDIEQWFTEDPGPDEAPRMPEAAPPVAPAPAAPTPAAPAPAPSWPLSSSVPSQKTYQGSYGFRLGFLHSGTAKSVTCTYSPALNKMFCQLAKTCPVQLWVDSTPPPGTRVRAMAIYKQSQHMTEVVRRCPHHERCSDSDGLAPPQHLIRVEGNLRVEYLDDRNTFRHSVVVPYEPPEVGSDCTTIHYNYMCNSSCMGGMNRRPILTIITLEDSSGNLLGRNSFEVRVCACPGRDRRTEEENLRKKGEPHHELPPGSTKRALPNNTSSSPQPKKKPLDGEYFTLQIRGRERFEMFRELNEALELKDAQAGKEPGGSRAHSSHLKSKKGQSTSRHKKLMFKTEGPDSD

Row | Compound | outcome [1] | outcome [2] | outcome [3] | outcome [4] | outcome [5] | outcome [6] | outcome [7] | outcome [8] | AC50 [2]
1 | CCCCc1nc2cccnc2n1Cc1ccc(-c2ccccc2-c2nnn[nH]2)cc1 | inactive | inactive | inactive | inactive | inactive | inactive | inactive | inactive | –
2 | NCCOCCOCCN | inactive | inactive | inactive | inactive | – | inactive | inactive | inactive | –
3 | O=[Si]=O | – | inactive | inactive | inactive | inactive | inactive | inactive | inactive | –
4 | C=CCc1ccc(OC)c(OC)c1 | inactive | – | inactive | inactive | inactive | inactive | inactive | inactive | –
5 | CC1(C)C(=O)NC(=O)N1CO | inactive | inactive | inactive | inactive | inactive | inactive | inactive | inactive | –
6 | CC(COCC(C)OC(=O)c1ccccc1)OC(=O)c1ccccc1 (centres undefined) | – | inactive | inactive | inactive | inactive | inactive | inactive | inactive | –
7 | c1ccc2occc2c1 | inactive | inactive | – | inactive | inactive | – | inactive | inactive | –
8 | Cc1occc(=O)c1O | – | inactive | inactive | inactive | inactive | inactive | inactive | inactive | –
9 | C=CCCCCCCCCCCCC | inactive | inactive | inactive | inactive | inactive | – | – | inactive | –
10 | CC(=O)OC1CC(C)OC(C)O1 (centres undefined) | – | inactive | inactive | inactive | inactive | inactive | inactive | – | –
11 | OCC(O)CO | – | inactive | inactive | inactive | inactive | inactive | inactive | inactive | –
12 | CCCC(=O)O | – | inactive | inactive | inactive | inactive | inactive | – | – | –
13 | Cc1ccc(C(C)(C)C)c(O)c1 | inactive | inactive | inactive | inactive | – | inactive | inactive | inactive | –
14 | CO[C@@H]1COCC[C@@H]1N[C@@H]1CC[C@@](C(=O)N2CCc3ncc(C(F)(F)F)cc3C2)(C(C)C)C1 | – | inactive | inactive | inactive | inactive | inactive | inactive | inactive | –
15 | O=C(Oc1ccccc1)c1cccc(C(=O)Oc2ccccc2)c1 | – | inactive | inactive | inactive | inactive | inactive | inactive | inactive | –
16 | CSc1ccc(Oc2ccc(S(N)(=O)=O)cc2CN(C)C)cc1C | – | inactive | inactive | inactive | inactive | inactive | inactive | inactive | –
17 | OCC(CO)n1cnc(-c2ccc(F)cc2)c1-c1ccnc(Oc2ccccc2)n1 | inactive | inactive | inactive | inactive | – | inactive | inactive | inactive | –
18 | Nc1nc(=S)c2[nH]cnc2[nH]1 | – | inactive | inactive | inactive | inactive | inactive | inactive | – | –
19 | O=C1O[C@H]([C@H](O)CO)C(O)=C1O | inactive | inactive | inactive | inactive | inactive | – | inactive | – | –
20 | O=C1CCCCC1 | – | inactive | inactive | inactive | inactive | inactive | inactive | inactive | –
21 | O=C(NS(=O)(=O)/C=C/c1cccs1)c1ccc(F)cc1Br | – | inactive | inactive | inactive | inactive | inactive | inactive | inactive | –
22 | CCCCCCC(C=O)=Cc1ccccc1 | – | inactive | inactive | inactive | inactive | inactive | inactive | inactive | –
23 | CC(=O)CC(c1ccccc1)c1c(O)c2ccccc2oc1=O (centres undefined) | – | inactive | inactive | inactive | – | – | inactive | – | –
24 | CCCCCCCCCC[N+](C)(C)[O-] | – | inactive | inactive | – | inactive | inactive | inactive | inactive | –
25 | CC(C)(O)c1ccc(CNC(=O)c2cccnc2Oc2ccc(F)cc2)cc1 | – | inactive | inactive | inactive | inactive | inactive | inactive | inactive | –

Row | Compound | outcome [1] | outcome [2] | outcome [3] | outcome [4] | outcome [5] | outcome [6] | outcome [7] | outcome [8] | AC50 [2]
26 | CCN(CC)CCOc1ccc(C(=C(Cl)c2ccccc2)c2ccccc2)cc1 | – | – | inactive | inactive | inactive | – | inactive | inactive | 26.9 µM (active)
27 | O=C(O)CC(O)(CC(=O)O)C(=O)O | – | inactive | inactive | inactive | inactive | – | inactive | inactive | –
28 | CCCCOC(=O)CCCCC(=O)OCCCC | – | inactive | inactive | – | – | inactive | – | inactive | –
29 | CCCCCCCC(=O)OC | – | inactive | inactive | inactive | inactive | inactive | inactive | inactive | –
30 | CC(=O)[C@@]1(O)CC[C@H]2[C@@H]3CCC4=CC(=O)CC[C@]4(C)[C@H]3CC[C@@]21C | – | inactive | inactive | inactive | inactive | inactive | inactive | inactive | –
31 | CC(C)c1cccc(C(C)C)c1NC(=O)NS(=O)(=O)c1cc(C(C)(C)O)co1 | – | inactive | inactive | – | inactive | inactive | inactive | inactive | –
32 | CC(=O)O | – | inactive | inactive | inactive | inactive | – | inactive | inactive | –
33 | C/C=C/c1ccc(OC)cc1 | – | inactive | inactive | – | inactive | inactive | inactive | inactive | –
34 | O=C(N[C@@H](c1ccccc1)[C@@H]1CCCCN1)c1cccc(C(F)(F)F)c1Cl | – | – | inactive | inactive | inactive | inactive | inactive | inactive | 26.6 µM (active)
35 | Cn1cnc2c1c(=O)[nH]c(=O)n2C | – | inactive | inactive | inactive | inactive | inactive | inactive | inactive | –
36 | CC(=O)O[C@]1(C(C)=O)CC[C@H]2[C@@H]3C=C(Cl)C4=CC(=O)[C@@H]5C[C@@H]5[C@]4(C)[C@H]3CC[C@@]21C | – | inactive | inactive | inactive | inactive | inactive | inactive | inactive | –
37 | N[C@@H](Cc1c[nH]c2ccccc12)C(=O)O | – | inactive | inactive | – | inactive | – | inactive | inactive | –
38 | C/C=C/C=C/C(=O)O | – | inactive | – | inactive | inactive | inactive | inactive | – | –
39 | O=Cc1ccccc1C=O | – | – | inactive | inactive | inactive | inactive | – | inactive | 4.42 µM (active)
40 | CC(=O)OCC(COC(C)=O)OC(C)=O | – | inactive | inactive | – | inactive | inactive | inactive | inactive | –
41 | CN(C)C(=O)NC1(c2ccccc2)CCN(CCC[C@]2(c3ccc(Cl)c(Cl)c3)CCCN(C(=O)c3ccccc3)C2)CC1 | – | inactive | inactive | inactive | inactive | inactive | inactive | inactive | –
42 | CC(C)OC(=O)C(C)(C)Oc1ccc(C(=O)c2ccc(Cl)cc2)cc1 | – | inactive | – | – | inactive | – | – | inactive | –
43 | Cc1cn([C@H]2C=C[C@@H](CO)O2)c(=O)[nH]c1=O | – | inactive | inactive | inactive | inactive | inactive | inactive | inactive | –
44 | CC(C)c1cccc(C(C)C)c1 | – | inactive | – | inactive | inactive | – | inactive | inactive | –
45 | O=C(O)c1cccnc1 | – | inactive | inactive | inactive | inactive | inactive | inactive | inactive | –
46 | O=C1NC(=O)C(c2ccccc2)(c2ccccc2)N1 | – | inactive | inactive | inactive | inactive | inactive | inactive | inactive | –
47 | CC(N)=O | – | inactive | inactive | inactive | inactive | inactive | inactive | inactive | –
48 | CC(C)COC(=O)CCCCC(=O)OCC(C)C | – | inactive | inactive | inactive | inactive | inactive | inactive | inactive | –
49 | NC=O | – | inactive | inactive | inactive | inactive | inactive | inactive | inactive | –

Reference: PubChem BioAssay (EPA / NIEHS)
